Laboratory results: PubChem BioAssay AID2129 (The Scripps Research Institute Molecular Screening Center, 2009)
Several values for one entry are separate records, joined by “and”; a condition that tells them apart may be missing. Equal entries are not always repeated. In all, about 320,000 compounds went through this assay and about 2,200 (0.69%) were called active.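 Rule for the calls: active = inhibition above the mean of all tested compounds plus 3 SD, cutoff set per campaign (cut at about 30% in these data); inactive = the rest.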 What follows is part of a selection rich in actives, with near analogues and random picks from the rest. Some structures have more than one record in an assay (separate samples or runs), and their calls can disagree.

Biological target: Bcl-2-like protein 1 (Homo sapiens) (UniProt Q07817)
Assay: inhibitors of human Bcl-xL, primary screen, biochemical, fluorescence polarization, HTS (AID 2129);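 note: 0% = DMSO wells and 100% = unlabeled Bim-BH3 peptide competitor; inhibitors lower millipolarization by displacing the labeled peptide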
Details: GST-Bcl-xL / FITC-Bim BH3 peptide fluorescence polarization; at 10.9 µM; stronger effect = higher value

Chain of Bcl-2-like protein 1 (Homo sapiens) (Q07817 whole entry, looked up): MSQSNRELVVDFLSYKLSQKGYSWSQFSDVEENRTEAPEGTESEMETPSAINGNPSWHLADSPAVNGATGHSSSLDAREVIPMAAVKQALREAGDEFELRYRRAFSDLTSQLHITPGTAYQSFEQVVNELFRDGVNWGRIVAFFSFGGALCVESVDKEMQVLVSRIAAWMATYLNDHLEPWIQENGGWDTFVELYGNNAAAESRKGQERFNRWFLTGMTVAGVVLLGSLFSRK

inhibition, inactive:
CSc1ccc(CN(C)CC(=O)NCc2ccc(F)cc2)cc1 5.75%
CCOC(=O)c1cc2c(=O)n3ccccc3nc2n(CC(C)C)c1=NC(=O)c1c(-c2c(F)cccc2Cl)noc1C 3.3%
O=C1Nc2ccccc2/C1=C/c1ccnc2ccccc12 2.91%
O=C1c2ccccc2C(=O)c2c1cccc2N1CCN(C/C=C/c2ccccc2)CC1 20.9%
Cc1cc(N2CCN(S(=O)(=O)c3ccc(C)c(C)c3)CC2)c2ccccc2n1 1.43%
COc1cc(/C=C/C2=CC(C)(C)NC(=S)N2)cc(OC)c1OC -3.53%
CSCCC(NC(=O)c1ccco1)C(=O)OCC(=O)Nc1ncc(Cl)c(C)c1Cl (centres undefined) 17.7%
COc1ccc2c(c1)CCc1cn3ncc(C#N)c3nc1-2 5.65%
CC1(C)Cc2c(C#N)c(SCc3nc4ccccc4[nH]3)nc(N3CCOCC3)c2CO1 6.67%
COc1ccc(C#Cc2c(-c3ccc(OC)cc3)oc3ccc(-c4ccc5c(c4)OCO5)cc23)cc1 -0.02%
CCCCCCCCCOC1OC(CO)C(O)C(O)C1NC(C)=O (centres undefined) 0.06%
CCNC(=O)Nc1ccc(S(=O)(=O)Nc2cnc(C)nc2C)cc1 0.51%
O=C(COC(=O)c1cccc(Br)c1)Nc1cccc2c1C(=O)c1ccccc1C2=O 13.1%
Cc1ccc(CNC(=O)C(=O)c2cn(CC(=O)N3CCCC3)c3ccccc23)cc1 5.15%
CSc1nc2ccccc2cc1/C=C(\C#N)c1ccc(Cl)cc1Cl 1.93%
O=C(N/N=C/c1sc(N2CCCCC2)nc1-c1cccs1)c1cccnc1 -12.1%
O=C(CSc1ncccn1)N1CCCC1 1.98%
COc1ccc(-n2cnc3cc(NCc4ccco4)ccc32)cc1 6.77%
CN(C)C(=O)CSc1n[nH]c(-c2ccco2)n1 1.16%
CC1(C)C=C2[C@H]3CC[C@@H]4[C@@]5(C)CCC(=O)C(C)(C)[C@@H]5CC[C@@]4(C)[C@]3(C)CC[C@@]2(C(=O)O)CC1 5.29%
Cc1ccccc1NC(=O)Cc1nc(COC(=O)c2ccc(C(F)(F)F)cc2)cs1 -1.31%
CCOc1ccc2[nH]c(=O)c(CN(Cc3nnnn3CCc3ccccc3)CC3CCCO3)cc2c1 (centres undefined) 0.19%
O=[N+]([O-])c1ccc(F)cc1Oc1nc(-c2cccnc2)nc2ccccc12 3.63%
O=C1CCC(=O)N(O)CCCCCNC(=O)CCC(=O)N(O)CCCCCNC(=O)CCC(=O)N(O)CCCCCN1 6.42%
O=C(COc1ccc(/C=N/NS(=O)(=O)c2ccccc2)cc1)NCCc1ccccc1 5.85%
Cc1cc(C(=O)NC2CCN(Cc3ccccc3)CC2)n[nH]1 1.91%
CCn1c2c(c3ccc(OC)cc31)CCCC2=O 5.26%
Cc1ccc(NC(=S)NC(=O)c2ccc(-c3ccccc3)cc2)cc1 1.62%
COC(=O)c1ccc(C)c(NC(=O)C2CC(=O)N(C3CCCC(C)C3C)C2)c1 (centres undefined) 4.61%
COc1cc(CN(C)Cc2nc3cc(C(F)(F)F)ccc3c(=O)[nH]2)ccc1OC(F)F -2.06%
Cc1coc(C)c1C(=O)CC1(O)C(=O)N(C)c2ccc(Cl)cc21 (centres undefined) 3.68%
CN(C(=O)COC(=O)CCCc1c[nH]c2ccccc12)c1c(N)n(Cc2ccccc2)c(=O)[nH]c1=O -5.75%
CCCN1CNC(=S)N(CCc2ccccc2)C1 -3.74%
COc1ccc(C(=O)NCC(c2ccco2)N2CCc3ccccc32)cc1OC (centres undefined) 3.87%
Cc1cc(-c2csc(N)n2)c(C)n1Cc1ccccc1 11.3%
Cn1nccc1/C=N\NC(=O)c1ccc(Cl)cc1 7.38%
COC(=O)Cc1cc(=O)oc2c(C)c(O)ccc12 4.68%
COc1cccc(COc2ccc(N(C)S(=O)(=O)c3ccccc3)cc2)c1 -4.97%
C=C(C)C(=O)O[C@H]1C/C(C)=C\C(=O)/C=C(\C)[C@H](O)[C@@H]2OC(=O)C(=C)[C@@H]21 3.95%
CCOC(=O)c1ccc(NC(=O)c2c(NCc3ccccc3)[nH]c(=O)[nH]c2=O)cc1 2.87%
CC1(OC(=O)C2CCCC2)C(=O)C=C2C=C(c3ccc(C#N)cc3)OC=C2C1=O (centres undefined) 10.6%
O=C1COc2ccc(C(=O)CSc3ccc(Br)cc3)cc2N1 1.67%
Nc1nc(NCC(=O)O)nc(N2CCCCCC2)c1[N+](=O)[O-] -0.96%
Cc1ccc2nc(N3C(=O)C(O)=C(C(=O)c4ccco4)C3c3cccc(O)c3)sc2c1 (centres undefined) 2.1%
O=C(O)CC(c1ccccc1F)N1Cc2ccccc2C1=O (centres undefined) -0.17%
COc1ccc(C(=O)N(CCN2CCOCC2)CC(=O)NC2CCCC2)cc1OC -2.67%
CCOC(=O)c1sc2nc(C)nc(SCC(N)=O)c2c1C 3.97%
COC1=C(N2CCOCC2)C(=O)c2ccccc2C1=O 1.64%
CC(C)c1ccc(N2CC(C(=O)Nc3nccs3)CC2=O)cc1 (centres undefined) -0.59%
CC(C)C1N=C2c3ccccc3N=C(SCC(=O)c3ccc(O)c(O)c3)N2C1=O (centres undefined) 13.5%
O=C(C1CC(=O)N(C2CCCCC2)C1)N1CCN(c2ccccc2)CC1 (centres undefined) 3.83%
Cc1ccccc1CSCCNC(=O)c1ccc(Cl)c(S(=O)(=O)N2CCOCC2)c1 3%
Cc1c(-c2ccccc2)nc(N)c(C#N)c1-c1cccs1 8.08%
CCOC(=O)c1c(-c2ccccc2)oc2cc(Br)c(O)c(C=O)c12 11.5%
CCOC(=O)c1c(C)oc(C)c(C(=O)OCC)c1=O 2.36%
CCOC(=O)c1c(N)sc(C(C)=O)c1C 4.34%
CCCc1cc(=O)[nH]c(SCC(=O)N2CCN(S(=O)(=O)c3ccc(C)cc3C)CC2)n1 3.73%
Cc1cccn2c(=O)c3cc(C(=O)NCC4CCCO4)c(=N)n(Cc4ccc(F)cc4)c3nc12 (centres undefined) 0.48%
O=C(c1cccs1)n1nc(NCc2ccccc2)nc1NCc1ccccc1 -2.31%
O=C(NCc1ccccn1)Nc1ccc(Cl)cc1 1.5%
Cc1ccc(NC(=O)CN(C)S(=O)(=O)c2cnc[nH]2)cc1C 2.37%
O=C(O)c1ccccc1CSc1nc2ccccc2s1 15.6%
CC(OC(=O)C1CC(=O)N(Cc2ccccc2)C1)C(=O)Nc1ccccc1[N+](=O)[O-] (centres undefined) 5.02%
COCCNC(=O)C(c1ccc(C)cc1)N(C(=O)CCC(=O)Nc1ccccn1)c1cccc(C)c1 (centres undefined) 3.67%
COc1ccc2cc1Oc1ccc(cc1)C[C@H]1c3cc(c(OC)cc3CCN1C)Oc1c(O)c(OC)cc3c1[C@H](C2)N(C)CC3 6.82%
Cn1c(C(=O)N2CCCC(C(=O)NCc3ccccc3)C2)cc2sccc21 (centres undefined) 3.21%
Cc1cccc(C)c1N1C(=O)CN(Cc2ccccc2)C1=S 5.52%
CCOc1cc(NC(=S)NCCCOC)c(OCC)cc1NC(=O)c1ccco1 1.13%
CCOC(=O)CNc1nc2ccccc2n2c(C)nnc12 4.27%
CCSc1nc2sc3c(c2c(=O)[nH]1)CC(C)(C)OC3 4.34%
Cc1ccc(-c2noc(C3CCCN(C(=O)c4cccc(Cl)c4)C3)n2)o1 (centres undefined) -3.97%
C=CCn1c(SCCOc2ccc(OC)cc2)nnc1C(NC(=O)c1ccc(OC)cc1)C(C)C (centres undefined) 4.55%

inhibition, active:
Cc1c(-c2ccccc2)cn2c1-c1ccc(C)n1CC2 31.6%
COc1cc([C@H](Cc2ccccc2)NC(C)=O)oc(=O)c1 48.2%
CN(CC(=O)Nc1ccc(Cl)c(C(F)(F)F)c1)C(=O)CCC(=O)c1ccccc1 45.3%
CC/C(C)=N/Nc1nc2sc3c(c2c(=O)[nH]1)CC(C)(C)OC3 67.3%
O=C1c2ccccc2C(=O)c2c1cccc2N1CCN(CCO)CC1 60%
CC[C@]1(O)C[C@@H]2CN(CCc3c([nH]c4ccccc34)[C@@](C(=O)OC)(c3cc4c(cc3OC)N(C)[C@H]3[C@@](O)(C(=O)OC)[C@H](OC(C)=O)[C@]5(CC)C=CCN6CC[C@]43[C@@H]65)C2)C1 105%
C1=C(N2CCOCC2)/C(=C/c2nc3ccccc3[nH]2)CC1 88.2%
Cc1c(Cl)cnc(NC(=O)COC(=O)c2ccc(S(=O)(=O)NCc3ccco3)cc2)c1Cl 35.9%
COC(=O)c1sc(NC(=S)NC(=O)c2ccc(C)cc2)nc1C 90.6%
CCOC(=O)c1c(C)oc2cc(Sc3ccccc3)c(O)c(O)c12 39%
CCN(c1ccc2c(c1)OCO2)S(=O)(=O)c1cc(Br)cc2c1N(C(=O)C1CC1)CC2 34%
Clc1ccccc1CSc1nnc(-c2ccco2)c(-c2ccco2)n1 37%
Cc1cccn2c(=O)c3cc(C#N)c(=NC(=O)c4cccnc4)n(CC4CCCO4)c3nc12 (centres undefined) 47.4%
COc1ccc(-c2nc(CS(=O)CC(=O)NCc3ccccn3)c(C)o2)cc1 (centres undefined) 95.6%
Cc1ccc(/C=C(\C#N)C(=O)Nc2cccc3ncccc23)o1 102%
Cc1ccc(/C=N/NC(=O)COc2ccccc2-c2ccccc2)cc1 68.1%

inhibition, 6.53% (inactive) and 60% (active):
COC(=O)[C@H]1[C@H]2C[C@H]3c4[nH]c5ccccc5c4CCN3C[C@@H]2CC[C@@H]1O
